Pol beta inh – blocks human DNA polymerase beta activity; P06746; hit rate 1.3% among 340,000; Potency, µM (top dose mostly 114 µM), for the others: top-dose activity change, negative = inhibition, most hits filed as inhibitors; Pol beta primer extension/strand displacement, fluorescence kinetic; also: % is scaled to controls: 0 for no effect and ±100 for the full control effect
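Homogeneous kinetic assay of primer extension and strand displacement by 10 nM Pol beta, preincubated 15 min at room temperature with compound before 50 nM substrate (final) was added. Read at 0 and 10 min; four-parameter Hill fit.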
POLK inh – DNA polymerase kappa (human) inhibition | purified Pol kappa, fluorescent DNA synthesis assay, 10 min | hit rate 0.53% among 400,000 | Potency, µM (titrated, usually from 107 µM), for inactives: at the highest dose activity, negative = inhibition, usual class: inhibitors | Q9UBT6 | AID 588579; also: % is scaled to controls: 0 for no effect and ±100 for the full control effect
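Enzyme at 10 nM met test compounds for 15 min at room temperature. Substrate addition (50 nM final) began the reaction, which was monitored by fluorescence at 0 and 10 min.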
POLI inh – blocks human DNA polymerase iota activity; Pol iota fluorescent replication assay, 10 min; Potency, µM (series often up to 115 µM), for inactives: top-dose activity, negative = inhibition, actives largely listed as inhibitors; AID 588590; hit rate 1% among 390,000
Target sequence (Q9UNA4 whole entry, looked up): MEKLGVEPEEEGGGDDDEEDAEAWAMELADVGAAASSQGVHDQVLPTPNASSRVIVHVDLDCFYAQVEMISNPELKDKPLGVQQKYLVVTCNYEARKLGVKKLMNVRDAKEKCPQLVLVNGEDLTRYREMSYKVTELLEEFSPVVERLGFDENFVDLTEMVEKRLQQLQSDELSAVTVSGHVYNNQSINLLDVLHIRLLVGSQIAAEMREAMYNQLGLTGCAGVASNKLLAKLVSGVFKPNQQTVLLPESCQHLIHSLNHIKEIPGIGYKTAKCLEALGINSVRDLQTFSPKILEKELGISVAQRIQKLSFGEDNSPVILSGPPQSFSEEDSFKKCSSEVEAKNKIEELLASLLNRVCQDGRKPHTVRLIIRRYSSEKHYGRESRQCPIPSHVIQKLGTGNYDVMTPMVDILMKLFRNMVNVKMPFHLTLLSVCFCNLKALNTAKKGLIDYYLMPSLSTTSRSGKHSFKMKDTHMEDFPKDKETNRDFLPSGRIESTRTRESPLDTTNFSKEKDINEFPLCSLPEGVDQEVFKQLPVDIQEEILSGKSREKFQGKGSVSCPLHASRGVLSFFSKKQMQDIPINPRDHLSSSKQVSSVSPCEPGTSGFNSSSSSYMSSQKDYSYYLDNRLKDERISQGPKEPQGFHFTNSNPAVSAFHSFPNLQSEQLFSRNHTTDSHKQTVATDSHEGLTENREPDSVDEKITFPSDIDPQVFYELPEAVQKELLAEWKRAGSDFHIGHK
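Fluorescent replication assay read twice, at 0 min and 10 min after adding 50 nM (final) substrate. Enzyme (10 nM) and compounds were first incubated 15 min at room temperature; enzyme-free buffer wells were negative controls.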
L3MBTL1 inh – inhibitors of human L3MBTL1; AlphaScreen L3MBTL1–H3K9me1 peptide binding; Q9Y468; hit rate 0.66% among 230,000; Potency, µM (top dose mostly 57.1 µM), for the others: top-dose activity, negative = inhibition, hits mostly inhibitors; also: % is scaled to controls: 0 for no effect and ±100 for the full control effect; nearly all actives have a fitted effect of over 60% in size
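Displacement of a biotinylated histone H3(1-15) peptide monomethylated at Lys9 (75 nM) from L3MBTL1 (50 nM) was measured by AlphaScreen after a 30 min room-temperature compound incubation; cefsulodin titration served as intraplate control.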
POLH inh – blocks human DNA polymerase eta activity; hit rate 1.2% among 390,000; AID 588591; Potency, µM (titrated, usually from 114 µM), for the others: top-dose activity change, negative = inhibition, usual class: inhibitors; Q9Y253; recombinant Pol eta, fluorescent DNA replication assay; also: % is scaled to controls: 0 for no effect and ±100 for the full control effect
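Pol eta at 10 nM preincubated with compounds 15 min at room temperature; reaction started with fluorescent substrate (50 nM final) and read kinetically at 0 and 10 min.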
* marks the source's active call; other numbers are inactive results; u = inconclusive; x = not tested or not shown; [ ] = remark or other dose. An excerpt weighted towards active compounds, which were near 2.4% of everything screened. Calls follow the shape of the dose curve; as a rule, active = well fitted curve in the direction sought with a large enough effect; inconclusive = small, poorly fitted or top-dose-only effect, or another doubt; inactive = no such curve, though single readings can be large; an effect the other way counts as inactive or inconclusive. Potency is read from the fitted curve at half-maximal effect.

SMILES	Pol beta inh	POLK inh	POLI inh	L3MBTL1 inh	POLH inh
CCn1c(SCC(=O)N2c3ccccc3Sc3ccccc32)nnc1-c1ccco1	45µM*	-4%[60.1 µM]	15%	15%[11.4 µM]	-14%
N#Cc1c(SCC(=O)Nc2ccccc2C(F)(F)F)sc2c(O)cc(=O)[nH]c12	-16%	u	32µM*	x	u
NC(=O)C(CCc1nc2ccccc2[nH]1)NS(=O)(=O)c1ccccc1 (configuration not stated)	x	x	x	x	-3%
COc1cccc2c1Oc1ncccc1N(c1ccc(C(=O)NCc3ccccc3Cl)s1)C2	-2%	-10%	1%	x	-5%
O=C1NC(=O)C2C3C=CC(C3)C12 (configuration not stated)	x	0%[19.4 µM]	x	x	x
Cc1ccc(S(=O)(=O)NN2C(=O)/C(=C/c3ccc(F)cc3)SC2=S)cc1	4%	-11%	139%	-1%	u
CCN(CC)C(=O)Oc1ccc2c(c1)O/C(=C\c1ccco1)C2=O	45µM*	-12%	u	x	-26%
Cc1ccc(NC(=O)c2sc(-n3nc(C)c(Cc4ccc5c(c4)OCO5)c3C)nc2C)cc1Cl	29%	4%	-5%	x	-20%
CC1CCN(S(=O)(=O)c2ccc(NC(=O)C3CSC4(C)CCC(=O)N34)cc2)CC1 (configuration not stated)	x	-28%	u	u	20µM*
Cc1nnc2ccc(-c3ccc(NS(=O)(=O)c4ccccc4)cc3)nn12	x	-7%	20%	-2%	u
CCc1ccccc1NC(=O)Cn1nnc(-c2nc(-c3ccc(C)cc3)no2)c1N	2%	-4%	19%	x	x
CCn1cc2nc(SCC(=O)Nc3ccc(F)cc3F)n(Cc3ccccc3)c(=O)c2n1	17%	-20%	12%	x	-22%
Cc1cccc(CNC(=O)CS(=O)(=O)c2cccc3nsnc23)c1	17%	-7%[60.1 µM]	3%	x	-9%
COc1ccccc1CNc1nc(-c2ccco2)nn1C(=O)c1cc(OC)c(OC)c(OC)c1	4%	-9%	20%	x	-19%
CCN(c1ccc(OC)cc1)S(=O)(=O)c1ccc2[nH]c3c(c2c1)CCCCC3	20%	-16%	79µM*	x	-10%
COc1cccc(-c2cc(C(=O)NC3CC3)c3ccccc3n2)c1	27%	0%	37%	x	-19%
O=C1CN(S(=O)(=O)c2cc(Br)ccc2Br)CCN1	x	8%	10%	4%	-11%
CCOc1cc(/C=C2\C(=O)N(c3nc(-c4ccc(Br)cc4)cs3)N=C2c2ccccc2)ccc1O	10µM*	79µM*	u	x	10µM*
C=CCN1C(=O)/C(=N/n2cnnc2)c2ccccc21	3%	-5%	32µM*	-8%	-13%
O=C(Nc1cccc(C(F)(F)F)c1)Oc1ccc(Cl)c2cccnc12	7%	-4%	37%	25µM*	-17%
Cc1cc(=O)n2nc(N(C)CC(=O)NCc3ccc(Cl)cc3)sc2n1	10%	-7%	6%	x	3%
Cc1ccc(N/C(C(Cl)=C(Cl)Cl)=C(/Cl)[N+](=O)[O-])c(C)c1	-2%	0%	16µM*	-12%	-10%
COc1ncc2nc(-c3cccs3)c(=O)n(Cc3cccs3)c2n1	x	0%[60.1 µM]	x	x	x
CCOC(=O)c1ccc(CC(=O)c2ccc(O)c(O)c2O)o1	1.1µM*	1.6µM*	1µM*	u	u
CCOc1ccccc1CNc1ccc(O)cc1	3%	-15%	7.1µM*	u	50µM*
SMILES	Pol beta inh	POLK inh	POLI inh	L3MBTL1 inh	POLH inh
O=C1/C(=C\c2ccc(Br)o2)SC(=Nc2ccccc2)N1c1ccccc1	0.4µM*	u	u	u	-28%
COCCNc1nnc(SCC(=O)Nc2cc(C)on2)s1	x	-3%	8%	0%	-5%
NC(=O)CC(NC(=O)c1ccccc1)c1ccc(NCCCN2CCCC2=O)c([N+](=O)[O-])c1 (configuration not stated)	79µM*	-6%	u	-4%	4%
CC(=O)Nc1cc(O)c2nonc2c1O	x	-14%	-92%	x	x
CCN(CC)S(=O)(=O)c1ccc2c(c1)c(=O)c(C(=O)N(C)Cc1ccccc1)cn2C	27%	0%	-9%	x	-10%
COc1ccc(C(=O)n2nc(-c3cccnc3)nc2NCc2ccccc2)cc1OC	32%	12%	14%	x	-10%
COc1cc(/C=N/NC(=O)c2cc(-c3ccc4c(c3)OCO4)n[nH]2)ccc1O	8.9µM*	79µM*	u	-5%	u
CCOc1cc(/C=N/NC(=O)c2nnn(-c3nonc3N)c2C)ccc1OCc1ccc(F)cc1	1%	0%	28%	x	-5%
O=C(CCCN1C(=O)/C(=C/c2ccc3c(c2)OCO3)SC1=S)Nc1ccc(C(=O)O)cc1	1%	-12%	-22%	x	89µM*
Cc1c(C)c2cccnc2c2ncccc12	x	-23%	-27%	0.79µM*	-4%
Cc1ccc(C(=O)OCC(=O)NC2CCCCC2)o1	4%	-14%	25%	x	-9%
O=C(COC(=O)c1ccc(Br)o1)Nc1nc2c(F)c(F)c(F)cc2s1	11µM*	u	-29%	-27%	56µM*
Cc1ccc(NC(=O)C(C)OC(=O)c2ccc(Cl)nc2)cc1S(=O)(=O)N1CCOCC1 (configuration not stated)	x	-15%	u	-4%	20µM*
Cc1ncc(CO)c2c1Oc1nc(-c3ccccc3)nc(SCC(=O)N(C)c3ccccc3)c1C2	56µM*	x	x	x	x
CCN(CC)c1ccc(N=Cc2ccc([N+](=O)[O-])o2)cc1	u	u	16µM*	u	u
CCOC(=O)c1cc(-c2ccco2)nc2c1c(C)nn2-c1ccccc1	45µM*	-6%	15%	-4%	u
CCn1c(SCC(=O)Nc2ccc(C)c(C)c2)nnc1-c1nonc1NC(C)=O	-20%	0%	1%	x	-5%
COc1cc(/C=N/NC(=O)c2cc(-c3ccccc3Cl)nc3ccccc23)cc(OC)c1O	x	-7%	31%	x	-23%
COc1cc2nc(N3CCCN(C)CC3)nc(NC3CCCCC3)c2cc1OC	x	-2%	14%	x	x
O=C(COC(=O)CCN1C(=O)/C(=C\C=C\c2ccccc2)SC1=S)Nc1cc(F)ccc1F	u	u	25µM*	-15%[11.4 µM]	32µM*
O=C(O)c1c[nH]c2ccc(S(=O)(=O)N3CCN(c4ccc(F)cc4)CC3)cc2c1=O	20µM*	u	u	-7%	89µM*
Cc1ccc(C2=NN(C(=O)CCC(=O)O)C(c3cn(-c4ccccc4)nc3-c3ccc(C)cc3)C2)cc1 (configuration not stated)	22µM*	-5%[60.1 µM]	1%	x	u
